Structures can show the parent of a compound that is named as a salt.
What was measured:
Details in all cases: treatment time: 24 h
A549-ACTB-RAB5A [1] = experiment: lowest phenotypically active concentration; higher = less potent
Outline: (§1)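 Phenotypic activity depended on meeting both a deviation and a reproducibility criterion. The fifteen gene-edited A549, HepG2 and WPMY1 reporter lines were treated at 0.3, 1, 3 or 9 µM for 24 h, four wells each, then imaged live with features normalised to solvent control wells. Deviation required ≥3 of 4 wells past the 95th percentile of control Euclidean distances, and reproducibility a median replicate Pearson correlation above the 95th percentile of non-replicates.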

HepG2-ACTB-RAB5A [2] = experiment: as above
Outline: as §1

WPMY1-GM130-SQSTM1 [3] = experiment: as above
Outline: as §1

A549-ACTB-RAB5A [4] = experiment: phenotypically active (imaging signature differs from DMSO and reproducible) at any of 0.3-9 uM (binary (1 = active, 0 = inactive)); higher = active
Outline: as §1

A549-CANX-COX4 = experiment: as above
Outline: as §1

A549-GM130-SQSTM1 [5] = experiment: as above
Outline: as §1

A549-TP53BP1-CLTA = experiment: as above
Outline: as §1

A549-TUBA1B-RELA [6] = experiment: as above
Outline: as §1

HepG2-ACTB-RAB5A [7] = experiment: as above
Outline: as §1

HepG2-CANX-COX4 = experiment: as above
Outline: as §1

HepG2-GM130-SQSTM1 = experiment: as above
Outline: as §1

HepG2-TP53BP1-CLTA = experiment: as above
Outline: as §1

HepG2-TUBA1B-RELA = experiment: as above
Outline: as §1

WPMY1-ACTB-RAB5A = experiment: as above
Outline: as §1

WPMY1-CANX-COX4 = experiment: as above
Outline: as §1

WPMY1-GM130-SQSTM1 [8] = experiment: as above
Outline: as §1

WPMY1-TP53BP1-CLTA = experiment: as above
Outline: as §1

WPMY1-TUBA1B-RELA = experiment: as above
Outline: as §1

A549-GM130-SQSTM1 [9] = experiment: lowest phenotypically active concentration; higher = less potent
Outline: as §1

A549-TUBA1B-RELA [10] = experiment: as above
Outline: as §1

| Structure (SMILES) | lowest phenotypically active concentration (A549-ACTB-RAB5A [1]) [µM] | lowest phenotypically active concentration (HepG2-ACTB-RAB5A [2]) [µM] | lowest phenotypically active concentration (WPMY1-GM130-SQSTM1 [3]) [µM] | phenotypically active (A549-ACTB-RAB5A [4]) | phenotypically active (A549-CANX-COX4) | phenotypically active (A549-GM130-SQSTM1 [5]) | phenotypically active (A549-TP53BP1-CLTA) | phenotypically active (A549-TUBA1B-RELA [6]) | phenotypically active (HepG2-ACTB-RAB5A [7]) | phenotypically active (HepG2-CANX-COX4) | phenotypically active (HepG2-GM130-SQSTM1) | phenotypically active (HepG2-TP53BP1-CLTA) | phenotypically active (HepG2-TUBA1B-RELA) | phenotypically active (WPMY1-ACTB-RAB5A) | phenotypically active (WPMY1-CANX-COX4) | phenotypically active (WPMY1-GM130-SQSTM1 [8]) | phenotypically active (WPMY1-TP53BP1-CLTA) | phenotypically active (WPMY1-TUBA1B-RELA) | lowest phenotypically active concentration (A549-GM130-SQSTM1 [9]) [µM] | lowest phenotypically active concentration (A549-TUBA1B-RELA [10]) [µM] |
| --- | --- | --- | --- | --- | --- | --- | --- | --- | --- | --- | --- | --- | --- | --- | --- | --- | --- | --- | --- | --- |
| CCOC(=O)C1=C[C@]2(CC)CCCN3CCc4c(n1c1ccccc41)[C@@H]32 [Vinpocetine] | 9 | 9 | 9 | 1 (active) | 0 (inactive) | 0 (inactive) | 0 (inactive) | 0 (inactive) | 1 (active) | 0 (inactive) | 0 (inactive) | 0 (inactive) | 0 (inactive) | 0 (inactive) | 0 (inactive) | 1 (active) | 0 (inactive) | 0 (inactive) |  |  |
| Nc1ncnc2c1nc(Br)n2[C@@H]1O[C@@H]2COP(=O)(O)O[C@H]2[C@H]1O [8-Bromo-cAMP, sodium salt] | 9 |  |  | 1 (active) | 0 (inactive) | 0 (inactive) | 0 (inactive) | 0 (inactive) | 0 (inactive) | 0 (inactive) | 0 (inactive) | 0 (inactive) | 0 (inactive) | 0 (inactive) | 1 (active) | 0 (inactive) | 0 (inactive) | 0 (inactive) |  |  |
| Cc1cccc(C)c1OCC(C)N (stereo not given) [mexiletine] |  | ≤ 0.3 | ≤ 0.3 | 0 (inactive) | 1 (active) | 0 (inactive) | 1 (active) | 0 (inactive) | 1 (active) | 0 (inactive) | 0 (inactive) | 0 (inactive) | 0 (inactive) | 0 (inactive) | 0 (inactive) | 1 (active) | 0 (inactive) | 0 (inactive) |  |  |
| Cc1cccc(-c2n[nH]cc2-c2ccc(F)c(-c3cnn(CCO)c3)c2)n1 | 9 |  | 9 | 1 (active) | 0 (inactive) | 0 (inactive) | 0 (inactive) | 0 (inactive) | 0 (inactive) | 1 (active) | 0 (inactive) | 1 (active) | 0 (inactive) | 1 (active) | 1 (active) | 1 (active) | 1 (active) | 1 (active) |  |  |
| C=C1CC[C@H](O)C/C1=C\C=C1\CCC[C@]2(C)[C@@H]([C@H](C)/C=C/[C@H](C)C(C)C)CC[C@@H]12 [Calciferol] |  |  |  | 0 (inactive) | 0 (inactive) | 1 (active) | 0 (inactive) | 0 (inactive) | 0 (inactive) | 0 (inactive) | 0 (inactive) | 0 (inactive) | 0 (inactive) | 0 (inactive) | 0 (inactive) | 0 (inactive) | 0 (inactive) | 0 (inactive) | 9 |  |
| Cn1cc(-c2ccc3nnc(Sc4ccc5ncccc5c4)n3n2)cn1 |  | 1 | 1 | 0 (inactive) | 1 (active) | 0 (inactive) | 1 (active) | 0 (inactive) | 1 (active) | 0 (inactive) | 0 (inactive) | 0 (inactive) | 0 (inactive) | 0 (inactive) | 0 (inactive) | 1 (active) | 0 (inactive) | 0 (inactive) |  |  |
| OCCOCCN1CCN(C2=Nc3ccccc3Sc3ccccc32)CC1 [Quetiapine hemifumarate] |  |  |  | 0 (inactive) | 0 (inactive) | 1 (active) | 0 (inactive) | 0 (inactive) | 0 (inactive) | 0 (inactive) | 0 (inactive) | 0 (inactive) | 0 (inactive) | 0 (inactive) | 0 (inactive) | 0 (inactive) | 0 (inactive) | 0 (inactive) | 9 |  |
| Cc1cccc(-c2nn(C(=S)Nc3ccccc3)cc2-c2ccnc3ccccc23)n1 |  | 9 | 9 | 0 (inactive) | 1 (active) | 1 (active) | 0 (inactive) | 1 (active) | 1 (active) | 1 (active) | 1 (active) | 1 (active) | 1 (active) | 1 (active) | 1 (active) | 1 (active) | 1 (active) | 1 (active) | 9 | 3 |
| CCc1ccc(/C=C/C(=O)Nc2ccc(C(C)=O)cc2)o1 [Heclin] |  |  |  | 0 (inactive) | 0 (inactive) | 1 (active) | 0 (inactive) | 1 (active) | 0 (inactive) | 0 (inactive) | 0 (inactive) | 0 (inactive) | 0 (inactive) | 0 (inactive) | 0 (inactive) | 0 (inactive) | 0 (inactive) | 0 (inactive) | 9 | 9 |
| O=S(=O)(c1ccccc1)N(CC(F)(F)F)c1ccc(C(O)(C(F)(F)F)C(F)(F)F)cc1 |  |  |  | 0 (inactive) | 0 (inactive) | 1 (active) | 0 (inactive) | 0 (inactive) | 0 (inactive) | 0 (inactive) | 0 (inactive) | 0 (inactive) | 0 (inactive) | 0 (inactive) | 0 (inactive) | 0 (inactive) | 0 (inactive) | 0 (inactive) | 9 |  |
| COc1cc(C)c(/C=C/C(C)=C/C=C/C(C)=C/C(=O)O)c(C)c1C [acitretin] | 9 |  | 9 | 1 (active) | 0 (inactive) | 0 (inactive) | 0 (inactive) | 0 (inactive) | 0 (inactive) | 0 (inactive) | 0 (inactive) | 0 (inactive) | 0 (inactive) | 0 (inactive) | 1 (active) | 1 (active) | 0 (inactive) | 0 (inactive) |  |  |
| Cc1c[nH]c2ncnc(-c3ccc(NC(=O)N(CCO)c4ccccc4)cc3)c12 | 9 |  |  | 1 (active) | 0 (inactive) | 0 (inactive) | 0 (inactive) | 0 (inactive) | 0 (inactive) | 0 (inactive) | 0 (inactive) | 0 (inactive) | 0 (inactive) | 0 (inactive) | 0 (inactive) | 0 (inactive) | 0 (inactive) | 1 (active) |  |  |
| CCOc1nc(NC(=O)Cc2cc(OC)ccc2OC)cc(N)c1C#N |  |  |  | 0 (inactive) | 0 (inactive) | 0 (inactive) | 0 (inactive) | 1 (active) | 0 (inactive) | 0 (inactive) | 0 (inactive) | 0 (inactive) | 0 (inactive) | 0 (inactive) | 0 (inactive) | 0 (inactive) | 0 (inactive) | 0 (inactive) |  | 9 |
| C[C@@H]1CN(Cc2ccc(F)cc2)[C@@H](C)CN1C(=O)c1cc2c(C(=O)C(=O)N(C)C)cn(C)c2cc1Cl [SCIO 469 hydrochloride] |  | 9 |  | 0 (inactive) | 0 (inactive) | 0 (inactive) | 0 (inactive) | 0 (inactive) | 1 (active) | 1 (active) | 0 (inactive) | 1 (active) | 1 (active) | 1 (active) | 1 (active) | 0 (inactive) | 0 (inactive) | 0 (inactive) |  |  |
| O=C(O)COc1ccc(Br)cc1/C=C1\SC(=S)N(Cc2cccnc2)C1=O |  |  | 3 | 0 (inactive) | 0 (inactive) | 1 (active) | 0 (inactive) | 0 (inactive) | 0 (inactive) | 0 (inactive) | 1 (active) | 0 (inactive) | 0 (inactive) | 0 (inactive) | 0 (inactive) | 1 (active) | 0 (inactive) | 0 (inactive) | 9 |  |
| CC1=C(/C=C/C(C)=C/C=C/C(C)=C/C(=O)O)C(C)(C)CCC1 [isotretinoin] |  |  |  | 0 (inactive) | 0 (inactive) | 0 (inactive) | 0 (inactive) | 0 (inactive) | 0 (inactive) | 1 (active) | 0 (inactive) | 0 (inactive) | 0 (inactive) | 0 (inactive) | 0 (inactive) | 0 (inactive) | 1 (active) | 0 (inactive) |  |  |
| CC(C)N(CCCNC(=O)Nc1ccc(C(C)(C)C)cc1)C[C@H]1O[C@@H](n2cc(Br)c3c(N)ncnc32)[C@H](O)[C@@H]1O |  | 3 | 9 | 0 (inactive) | 0 (inactive) | 0 (inactive) | 1 (active) | 0 (inactive) | 1 (active) | 1 (active) | 1 (active) | 1 (active) | 1 (active) | 1 (active) | 1 (active) | 1 (active) | 1 (active) | 1 (active) |  |  |
| c1ccc(-c2n[nH]cc2-c2ccnc3ccccc23)nc1 |  |  |  | 0 (inactive) | 0 (inactive) | 0 (inactive) | 0 (inactive) | 1 (active) | 0 (inactive) | 1 (active) | 1 (active) | 1 (active) | 0 (inactive) | 1 (active) | 1 (active) | 0 (inactive) | 0 (inactive) | 0 (inactive) |  | 9 |
| CC1(C)CCC(C)(C)c2cc(C(O)C(=O)Nc3ccc(C(=O)O)cc3F)ccc21 (stereo not given) |  |  |  | 0 (inactive) | 0 (inactive) | 0 (inactive) | 0 (inactive) | 0 (inactive) | 0 (inactive) | 1 (active) | 0 (inactive) | 0 (inactive) | 0 (inactive) | 0 (inactive) | 0 (inactive) | 0 (inactive) | 0 (inactive) | 0 (inactive) |  |  |
| O=c1cc(N2CCOCC2)oc2c1ccc1ccccc12 |  |  |  | 0 (inactive) | 0 (inactive) | 1 (active) | 0 (inactive) | 0 (inactive) | 0 (inactive) | 0 (inactive) | 0 (inactive) | 0 (inactive) | 0 (inactive) | 0 (inactive) | 0 (inactive) | 0 (inactive) | 0 (inactive) | 1 (active) | 3 |  |
| Clc1ccc(C(c2ccc(Cl)cc2)[n+]2ccn(CC(OCc3ccc(Cl)cc3Cl)c3ccc(Cl)cc3Cl)c2)cc1 (stereo not given) [Calmidazolium chloride] |  | 3 | 3 | 0 (inactive) | 0 (inactive) | 0 (inactive) | 0 (inactive) | 0 (inactive) | 1 (active) | 0 (inactive) | 0 (inactive) | 0 (inactive) | 1 (active) | 0 (inactive) | 1 (active) | 1 (active) | 0 (inactive) | 1 (active) |  |  |
| Cc1cc2sc(NC(=O)Cc3ccccc3)nc2cc1Cl |  |  |  | 0 (inactive) | 0 (inactive) | 1 (active) | 0 (inactive) | 1 (active) | 0 (inactive) | 0 (inactive) | 0 (inactive) | 0 (inactive) | 0 (inactive) | 0 (inactive) | 0 (inactive) | 0 (inactive) | 0 (inactive) | 0 (inactive) | 3 | 9 |
| O=C(/C=C/c1ccc(O)cc1)c1ccc(O)cc1O [Isoliquiritigenin] |  |  |  | 0 (inactive) | 0 (inactive) | 0 (inactive) | 0 (inactive) | 1 (active) | 0 (inactive) | 0 (inactive) | 1 (active) | 0 (inactive) | 0 (inactive) | 0 (inactive) | 1 (active) | 0 (inactive) | 1 (active) | 0 (inactive) |  | 9 |
